Screens deposited in PubChem by National Center for Advancing Translational Sciences (NCATS).
An excerpt weighted towards active compounds, which were near 4.8% of everything screened.
IL-1B inflam inh = blocks inflammasome-driven IL-1 beta release; activity change, % at 57.5 µM; 360,000 tested, 4.7% active; AID 743279; THP-1 LPS/ATP IL-1B secretion, AlphaLISA, 16 h; active compounds read low; in the data active means activity change below about -50%; inconclusive means mostly about -30% to -49%; further: on the % scale 0 is the no-effect control and ±100 the full control effect
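THP-1 cells pretreated 1 hr with compounds (up to 57.5 uM final), then stimulated with LPS (250 ng/mL final) plus ATP (1.25 mM final); secreted IL-1B measured by AlphaLISA after 16 hr, decreased signal indicating inhibition.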
ATXN viability = reduces viability in counter-screen for ATXN expression inhibitors | S2 cells (HEK-293 line with an ATXN2-luciferase reporter) viability, CellTiter-Fluor protease fluorescence, 24 h | Potency, µM (titrated, usually from 56.7 µM), hits mostly cytotoxic | 400,000 tested, 0.49% active | AID 651635; further: potency means the concentration at half of the fitted maximal effect; nearly all actives have a fitted effect of over 40% in size
USP1 inh = USP1/UAF1 (human) deubiquitinase inhibition; O94782; recombinant USP1/UAF1, Ub-Rhodamine cleavage fluorescence; Potency, µM (highest dose often 57.1 µM), for the others: at the highest dose activity change, negative = inhibition, actives largely listed as inhibitors; 390,000 tested, 0.23% active; AID 743255; further: potency means the concentration at half of the fitted maximal effect; on the % scale 0 is the no-effect control and ±100 the full control effect; nearly all actives have a fitted effect of over 60% in size
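USP1/UAF1 complex at 1 nM was preincubated with compound for 15 min at room temperature, then Ub-Rho substrate (150nM final) was added. Fluorescence (480/540 nm) was read kinetically, 6 reads every 60 seconds.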
ATXN2 expr inh = inhibitors of ATXN2 expression. HEK-293 ATXN2-luciferase reporter, luminescence, 24 h. Potency, µM (doses to about 57 µM), for the others: at the top dose activity change, negative = inhibition, usual class: inhibitors. 360,000 tested, 0.72% active. AID 1745845; further: potency means the concentration at half of the fitted maximal effect; on the % scale 0 is the no-effect control and ±100 the full control effect; nearly all actives have a fitted effect of over 55% in size
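ATXN2-luciferase reporter cells (luciferase flanked by upstream and downstream ATXN2 gene portions) were treated 24 h at 37 °C with compounds at up to 57 uM. SteadyGlo luminescence gave expression; GF-AFC fluorescence gave viability.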
USP2a block = blocks human ubiquitin-specific protease USP2a. O75604. USP2 core, Ub-CHOP2 coupled fluorogenic reporter, 485/531. Potency, µM (doses to about 38.3 µM), without a hit: at the top dose activity change, negative = inhibition, most hits filed as inhibitors. 330,000 tested, 0.01% active. AID 463254;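 further: potency means the concentration at half of the fitted maximal effect; plate controls were DMSO wells for no effect and full inhibition by NEM control for full effect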
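USP2 core (10nM final) preincubated 30min RT with compound in 20mM Tris-HCl pH 8.0, 2mM CaCl2, 2mM beta-mercaptoethanol, 0.05% CHAPS; 25nM Ub-CHOP2 plus 25nM reporter substrate added, fluorescence (Ex485/Em531) read after 60min.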
* hit, by the source's call; i = inactive; ? = inconclusive; nt = no result given; ! = a repeat was not active; [ ] = another dose, or the depositor's remark. Unless noted, the call rests on the fitted dose curve; in most records, active means well fitted curve in the direction sought with a large enough effect; inconclusive means small, poorly fitted or top-dose-only effect, or another doubt; inactive means no such curve, though single readings can be large; an effect the other way counts as inactive or inconclusive.

SMILES	IL-1B inflam inh	ATXN viability	USP1 inh	ATXN2 expr inh	USP2a block
CCc1ccc(N2CC(O)(c3cccs3)[N+]3=C2SCCC3)cc1 (centres undefined)	-153*	i	-4%	nt	3%
COc1ccc(CN(C)C(=O)COC(=O)c2cnc(Cl)c(Cl)c2)cc1	-99*	i	-13%	8%	4%
Cc1cc(C)c(NC(=O)c2cccc3c2C(=O)N(C2CCCCC2)C3)c(C)c1	0	i	-26%	-22%	2%
O=C(Nc1cccc(Cl)c1)Nc1ccc(Br)cc1F	-59*	?	-19%	-19%	3%
Cc1ccc(Cl)c(OCC(=O)Nc2cc(S(=O)(=O)N3CCOCC3)ccc2N2CCCC2)c1	-59*	i	-6%	3%	0%
O=C1ON=C(c2ccc(Cl)cc2)/C1=C/c1ccc(O)cc1	-102*	?	-18%	-8%[11.3 µM]	-3%
CCOc1ccccc1CN1CCNC(=O)C1CC(=O)NC1CCCCCCC1 (centres undefined)	-22	i	5%	-1%	nt
COc1ccc(NC(=O)COC(=O)/C=C/C(=O)OCC(=O)Nc2ccc(OC)c(Cl)c2)cc1Cl	-103*	i	-23%	-33%	1%
COc1cc(-c2cc(C)c3c(OC)ccc(OC)c3n2)cc2c1OCCN(Cc1cn(C)nc1C)C2	nt	i	nt	nt	nt
C=C1C2=C(C(=O)N1OC)[C@@H](O)[C@@](C)(O)[C@@H](CCCCC)O2	-83*	?	nt	-9%	nt
CCOC(=O)N1C(=O)[C@@](c2ccc(Cl)cc2)(C(C)C)N1C(=O)OCC	-113*	nt	?	?	5%
NC(=O)c1ncn([C@@H]2O[C@H](CO)[C@@H](O)[C@H]2O)c1N	nt	i	nt	2%	nt
CCOC(=O)[C@]12CCCC=C1N(Cc1ccccc1)C(=O)[C@H](CC(=O)NCc1cccc3ccccc13)C2	-22	nt	nt	nt	nt
O=C(NCCc1cccs1)Nc1ccc2nc([C@@H]3O[C@H](CO)[C@@H](O)[C@H]3O)[nH]c2c1	0	i	nt	4%	nt
Cc1ccc(NCc2cccn2-c2nnc(N3CCC(C(=O)NCCc4ccc(Cl)cc4)CC3)s2)cc1	nt	nt	11%	nt	nt
CN(Cc1ccc(C(C)(C)C)cc1)C(=O)C1CCN(C(=O)Nc2ccccc2)CC1	-60*	i	-17%	-30%	-2%
Oc1c(Cl)cc(Cl)c2cccnc12	126	?	-20%	24µM*!	4%
CC1=C(\C=C/C(C)=C/C=C\C(C)=C\C(=O)O)C(C)(C)CCC1	nt	i	nt	nt	nt
CCN(CC)CCNC(=O)C1(O)c2cc(Br)ccc2NC(=O)N1c1ccccc1 (centres undefined)	0	i	-12%	4%	5%
CCCCCCN1C[C@H](n2cc(-c3ccc(F)cc3)nn2)[C@@H](O)C[C@@H]1c1ccc(Cl)cc1	-104*	nt	-22%	32µM*	nt
COc1ccc2[nH]c(CN3CCN(CC(C)C)C(CCO)C3)c(C)c2c1 (centres undefined)	-96*	i	-11%	-6%	-3%
COC(=O)[C@@H]1CCCN1C(=O)c1c(OC)cc(=O)n2c1CCN(Cc1ccc3nsnc3c1)CC2	nt	i	nt	nt	nt
CC(=O)NCCNc1nc(NCc2cccs2)nc2ccsc12	111	i	nt	14%	nt
CC(C)C(C)NC(=O)CN1C(=O)NC(c2ccccc2)(c2ccccc2)C1=O (centres undefined)	-67*	?	-12%	-23%	-1%
COc1ccc(N2CCN(C(=O)CN3CCN(c4nc(-c5ccc(F)cc5)cs4)CC3)CC2)cc1	-52*	i	-22%	-15%	-1%
OC1(CNCc2cn[nH]c2-c2cc3ccccc3o2)CCCCC1	-91*	i	5%	-12%	1%
COc1ccc(-c2nc3ccccc3n3c(-c4cccc(C)c4)c4c(=O)n(C)c(=O)n(C)c4c23)cc1	nt	i	?	3%	nt
Cn1cnnc1Sc1ccc(/C=C/C(=O)c2ccc(O)cc2)cc1[N+](=O)[O-]	-101*	7.1µM*	-14%	nt	-1%
COc1ccc(CCNc2nc(-c3ccc(O)cc3)cs2)cc1OC	-62*	i	-25%	?	2%
